Source: PubChem BioAssay (NCI)
The panel holds about 79,000 compounds, 15% with a hit somewhere; the sample as a whole holds those more often. Cut-off read from the data, not from the text of the source: active = growth inhibition above about 70%; inactive = the rest.

What was measured:
[1] = NCI Yeast Anticancer Drug Screen. Data for the rad50 strain (AID 155);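 note: 0% = growth of vehicle-only cultures of the same strain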; settings: S. cerevisiae rad50 strain growth inhibition; at 50.0 µM; stronger effect = higher value
Outline: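 Genetically altered yeast (DNA repair pathway); compound treatment; growth inhibition vs vehicle ctrl.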

[2] = NCI Yeast Anticancer Drug Screen. Data for the mec2-1 strain (AID 157); settings: S. cerevisiae mec2-1 strain, at 50.0 µM, stronger effect = higher value
Outline: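 Yeast mec2-1 mutant treated with compound. Readout: growth inhibition vs vehicle controls.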

[3] = NCI Yeast Anticancer Drug Screen. Data for the sgs1 mgt1 strain (AID 161);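 note: 0% = growth of cultures given vehicle only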; settings: S. cerevisiae sgs1 mgt1 strain, at 50.0 µM, stronger effect = higher value
Outline: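 Genetically altered yeast, compound exposure, growth inhibition relative to vehicle.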

[4] = NCI Yeast Anticancer Drug Screen. Data for the cln2 rad14 strain (AID 165);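 note: 0% = growth equal to vehicle treated cultures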; settings: S. cerevisiae cln2 rad14 strain, at 50.0 µM, stronger effect = higher value
Outline: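 cln2 rad14 yeast strain; compound exposure; growth inhibition read vs vehicle controls.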

[5] = NCI Yeast Anticancer Drug Screen. Data for the bub3 strain (AID 167); settings: S. cerevisiae bub3 mutant strain, at 50.0 µM, stronger effect = higher value
Outline: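 Yeast carrying a defined mutation is treated with each compound, and growth is compared with that of vehicle-exposed cells to give inhibition.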

[6] = NCI Yeast Anticancer Drug Screen. Data for the mlh1 rad18 strain (AID 175); settings: S. cerevisiae mlh1 rad18 strain growth inhibition; at 50.0 µM; stronger effect = higher value
Outline: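 Yeast w/ defined DNA-repair lesions; compound exposure; growth vs vehicle controls → % inhibition.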

Measured: growth inhibition

CCC(=O)OC1CCCCC1C1CCCCC1 (stereo unspecified)
inactive: [1] 1.55% | [2] -2.35% | [3] 8% | [4] -37.6% | [5] -3.45% | [6] -3.9%

Cc1ccc([N+](=O)[O-])cc1Br
inactive: [1] 0.3% | [2] -16.1% | [3] -0.5% | [4] -11.8% | [5] 5.5% | [6] 4%

O/N=C(/CC(O)(c1ccccc1)c1ccccc1)c1ccccc1
inactive: [1] 22.6% | [2] -6.8% | [3] 7.8% | [4] -15.4% | [5] -17.9% | [6] 27.4%

C=C(Br)CNC(=O)c1ccccc1
inactive: [1] 7.5% | [2] -3.45% | [3] -1.35% | [4] -39.4% | [5] 21.4% | [6] 5.2%

Cc1cc(Cl)ccc1NC(=O)C1C(=O)C(=O)N(c2ccc(Cl)cc2C)C1=O (stereo unspecified)
inactive: [1] 7.4% | [2] -2.3% | [3] 14.8% | [4] 13.4% | [5] -18.2% | [6] 17.2%

COc1ccc(/C=N/Nc2nc3ccccc3s2)cc1
inactive: [1] 7.9% | [2] -3.15% | [3] -3.15% | [4] -41.4% | [5] 1% | [6] 25.6%

Cc1ccc(OC(=O)c2cc([N+](=O)[O-])cc([N+](=O)[O-])c2)cc1
inactive: [1] 4.4% | [2] -0.5% | [3] 13.3% | [4] -12.8% | [5] 2% | [6] -0.7%

N#Cc1ccccc1OCCCCCCCCCCOc1ccccc1C#N
inactive: [1] -2.8% | [2] -4.15% | [3] -19.6% | [4] 31.4% | [5] -1% | [6] 3.8%

CC[N+](C)(CC)CC(O)C[N+]1(C)CC2CCCCC2C1 (stereo unspecified)
inactive: [1] 13.1% | [2] -1.7% | [3] 6.2% | [4] -10.2% | [5] -4.65% | [6] 4.1%

CN(C)/N=C\c1ccc(C(=O)O)cc1
inactive: [1] -4.35% | [2] 25.6% | [3] 8.5% | [4] -11.9% | [5] 28.3% | [6] 22.9%

O=C(c1ccc(Cl)cc1)C1C(c2ccccc2)C1[N+](=O)[O-] (stereo unspecified)
inactive: [1] 11.2% | [2] -11.2% | [3] -3.2% | [4] -28.9% | [5] 16.4% | [6] 31%

COC1CC2CC1C1COCC21 (stereo unspecified)
inactive: [1] 7.15% | [2] -4.05% | [3] -19.9% | [4] -12.4% | [5] -12.4% | [6] -7.6%

O=c1ccn2c(n1)OC1CC2OC1COC(c1ccccc1)(c1ccccc1)c1ccccc1 (stereo unspecified)
inactive: [1] -8.8% | [2] 4.15% | [3] 12.2% | [4] -17.4% | [5] 3.6% | [6] 10.3%

C=C(C)C(=O)OCC(CC)(COC(=O)C(=C)C)COC(=O)C(=C)C
inactive: [1] -9.25% | [2] -19.6% | [3] 8.35% | [4] -2.05% | [5] 18.6% | [6] 0%

ClC1CCC(c2ccccc2)CC1 (stereo unspecified)
inactive: [1] 9.2% | [2] -3.45% | [3] 1.5% | [4] 3.75% | [5] -11.2% | [6] -2.6%

CCOc1ccc(N=Nc2c(O)n(-c3ccc(Br)cc3)c(=S)n(-c3ccc(OC)cc3)c2=O)cc1
inactive: [1] 28.8% | [2] -8.7% | [3] -9.1% | [4] -24.4% | [5] 1.35% | [6] 2.3%

Cn1c(=O)c2[nH]c(N(CCO)CCO)nc2n(C)c1=O
inactive: [1] 7.75% | [2] 9.95% | [3] 23.9% | [4] 21.9% | [5] -2.3% | [6] 15.1%

O=C1CSC2=NC3=C(COC/C3=C\c3ccc(Br)cc3)C(c3ccc(Br)cc3)N12 (stereo unspecified)
inactive: [1] 7.05% | [2] 14.3% | [3] 39.1% | [4] 18.9% | [5] 33.6% | [6] 33.1%

O=C(Nc1ccc(C2=NCCN2)c(O)c1)c1ccc(C(=O)Nc2ccc(C3=NCCN3)c(O)c2)cc1
inactive: [1] 32.6% | [2] 3.95% | [3] 23.2% | [4] 36.2% | [5] 7.5% | [6] 28.6%

CS(=O)(=O)Oc1ccc2cc(Br)ccc2c1
inactive: [1] 13.6% | [2] -5.35% | [3] -0.3% | [4] 4.25% | [5] 31.4% | [6] 9.75%

CC(=O)c1cc(C(C)=O)c2cc(C)cc(O)c2c1O
inactive: [1] 15.7% | [2] -13.9% | [3] 8.45% | [4] 1.9% | [5] 13.9% | [6] -9.7%

CN1CC(CN2CCCCCC2)C(O)C(c2ccccc2)C1 (stereo unspecified)
inactive: [1] 1.7% | [2] -7.1% | [3] 18% | [4] 7.85% | [5] -1.5% | [6] 27.6%

CC(=O)N1CC(C)(C)c2c(C)c(O)c(C)c(C)c21
inactive: [1] -16.1% | [2] -22.3% | [3] -15.4% | [4] 17.1% | [5] 8.45% | [6] 0.3%

CC12CCCC(C(=O)O)(C1)[C@H](C(C)(C)C(=O)O)CC2 (stereo partly specified)
inactive: [1] -29.5% | [2] -40.9% | [3] -15.7% | [4] 8.75% | [5] -4.2% | [6] -10.8%

COc1ccc(NC(=S)c2ccoc2C)cc1CC(=O)OC(C)C
inactive: [1] 17.4% | [2] 18.4% | [3] 48.5% | [4] 13.2% | [5] 37.9% | [6] -18.7%

CCCCCC[C@H](C/C=C\CCCCCCCC(=O)OCCCC)OC(C)=O
inactive: [1] -14.7% | [2] 0.2% | [3] -10.2% | [4] -14.2% | [5] -29.4% | [6] -8.8%

CN(C)c1ncnc2c1cnn2-c1ccccc1
inactive: [1] -4.45% | [2] -4.35% | [3] 0.2% | [4] -40.8% | [5] -0.25% | [6] -3.15%

C1=C[CH]([Sn]([CH]2C=Cc3ccccc32)([CH]2C=Cc3ccccc32)[CH]2C=Cc3ccccc32)c2ccccc21 (stereo unspecified)
inactive: [1] -14.2% | [2] -6.75% | [3] -1% | [4] -6.4% | [5] 1.2% | [6] -1.7%

Cc1cc(Cl)c2c(c1)C(=O)C(C)C2.[Cu+2] (stereo unspecified)
inactive: [1] -13.1% | [2] -10.2% | [3] -18.8% | [4] -26.4% | [5] -6.65% | [6] -6.2%

Brc1ccc(N=N/C(=N/Nc2ccccc2)c2ccc(/C=N/Nc3ccccc3)cc2)cc1
inactive: [1] 45.8% | [2] 24.4% | [3] 14.6% | [4] 29.2% | [5] 15% | [6] 34.4%

O=[N+]([O-])c1ccc2c(c1)Cc1cc([N+](=O)[O-])ccc1-2
inactive: [1] -12.3% | [2] -64.5% | [3] -25.4% | [4] -181% | [5] -54.1% | [6] 51.2%

CCN(CC)CCOC(=O)c1noc2cc([N+](=O)[O-])ccc12
inactive: [1] 0.7% | [2] 12.9% | [3] -1.25% | [4] -23.7% | [5] 5% | [6] 9.85%

COc1ccc(-c2cc(-c3ccccc3)n(C3OC(COC(C)=O)C(OC(C)=O)C(OC(C)=O)C3OC(C)=O)c(=S)c2C#N)cc1 (stereo unspecified)
inactive: [1] 5% | [2] -11.8% | [3] -8.6% | [4] -25.4% | [5] 26.5% | [6] -5.2%

c1ccc2[nH]cnc2c1
inactive: [1] 7.85% | [2] -1.55% | [3] 0.65% | [4] -4.4% | [5] 8.7% | [6] -46.8%

Cc1nc2c(N)cc(Cl)cc2[nH]1
inactive: [1] 13.2% | [2] 13.3% | [3] 19.6% | [4] 8.25% | [5] -7.3% | [6] 7.75%

CCCCCCCCCSc1nc2ccccc2s1
inactive: [1] 12.8% | [2] 6.25% | [3] 18.2% | [4] 5.45% | [5] 14.5% | [6] -10.1%

O=C(O)CCCc1ccc2c(c1)-c1ccccc1S2=O (stereo unspecified)
inactive: [1] 0.65% | [2] 3.8% | [3] 1.25% | [4] -3.6% | [5] -4% | [6] 13.1%

Cc1ccc(Cl)cc1NC(=O)Oc1ccc(Cl)cc1C
inactive: [1] 23.2% | [2] 9.1% | [3] -7.8% | [4] 8.8% | [5] 15.7% | [6] 3.25%

CC(CCc1ccccc1)N(C)C(=O)CNC(=O)CN1C(=O)c2ccccc2C1=O (stereo unspecified)
inactive: [1] -18.9% | [2] 1.35% | [3] 6.85% | [4] -1.25% | [5] -15.1% | [6] -6.9%

N#C/C(=C/c1ccc(Cl)cc1)C(=O)O
inactive: [1] 6.35% | [2] -2.35% | [3] -13.3% | [4] 6.35% | [5] -0.15% | [6] 21.1%

O=C(CCc1ccccc1CO)NCCc1ccccc1
inactive: [1] 52% | [2] 20.9% | [3] -18.1% | [4] 7.8% | [5] -34.1% | [6] 3.85%
